Screening data from PubChem.
PLCb3 inh – inhibitors of human phospholipase C beta3; Q01970; Purified PLC-beta3, fluorogenic substrate, fluorescence; inhibition, % at 12.2 µM; 370,000 compounds, 0.18% hits; AID 720704; in the data active = inhibition above about 11%
Rce1 inhib – blocks yeast Ras-converting enzyme. Q03530. 290,000 compounds, 0.27% hits. calls only. yeast membranes, quenched prenylated peptide cleavage fluorescence. AID 2563;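 active = fall in fluorescence gain of 50% or more versus controls, with final raw signal at or below 3038400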
ADAM17 inh – inhibitors of human ADAM17. 370,000 compounds, 0.83% hits. inhibition, % at 6.95 µM. recombinant ADAM17, EDANS/DABCYL FRET peptide cleavage. P78536;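 active = inhibition above the mean of compounds lying between control limits plus 3 SD, set per campaign, cut at about 8.5% in these data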
Target sequence (P78536 215-824 limits assumed): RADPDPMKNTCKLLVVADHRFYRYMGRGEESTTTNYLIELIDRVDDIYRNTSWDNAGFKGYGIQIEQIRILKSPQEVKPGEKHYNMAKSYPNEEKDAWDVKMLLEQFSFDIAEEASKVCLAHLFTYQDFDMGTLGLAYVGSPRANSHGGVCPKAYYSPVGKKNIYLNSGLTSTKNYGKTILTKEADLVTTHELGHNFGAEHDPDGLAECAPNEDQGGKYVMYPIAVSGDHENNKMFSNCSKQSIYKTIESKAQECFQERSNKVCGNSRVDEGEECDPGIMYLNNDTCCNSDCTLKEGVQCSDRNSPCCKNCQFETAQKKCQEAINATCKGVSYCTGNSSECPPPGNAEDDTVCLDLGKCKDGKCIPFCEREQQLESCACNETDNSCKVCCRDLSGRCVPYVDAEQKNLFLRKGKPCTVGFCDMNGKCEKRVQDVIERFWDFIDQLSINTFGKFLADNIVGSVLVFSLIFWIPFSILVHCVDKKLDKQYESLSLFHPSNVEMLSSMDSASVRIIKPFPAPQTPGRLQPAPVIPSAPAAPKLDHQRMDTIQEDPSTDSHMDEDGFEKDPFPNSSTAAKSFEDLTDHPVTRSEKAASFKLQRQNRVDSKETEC
ADAM10 inh – inhibits human ADAM10; 370,000 compounds, 0.62% hits; O14672; AID 720582; inhibition, % at 7 µM; recombinant ADAM10, EDANS/DABCYL FRET peptide cleavage, 3 h;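 active = inhibition above a per-campaign cutoff equal to the mean of compounds falling between control-based bounds plus 3 SD, cut at about 20% in these data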
PLC-gamma1 inh – blocks human PLC-gamma1 enzyme activity. P19174. purified PLC-gamma1, fluorogenic substrate, fluorescence. inhibition, % at 12.2 µM. 370,000 compounds, 0.84% hits; in the data active = inhibition above about 9.5%
Numbers stand for hits; - = inactive; . = no result shown; + = active, no number. This is a sample that favours compounds with a hit; in the whole collection about 2.1% have one here.

SMILES	PLCb3 inh	Rce1 inhib	ADAM17 inh	ADAM10 inh	PLC-gamma1 inh
COCCN=c1scc(-c2cccs2)n1/N=C/c1ccc(O)c(O)c1O	-	-	14.0	23.7	-
Cc1cc(NC(=O)C2CCCC2)n(-c2nc3ccccc3[nH]2)n1	-	-	-	-	10.8
Cc1cc(C)n2cc(CSc3ncccc3C(=O)O)nc2n1	-	+	-	-	-
Nc1ccc(Cc2ccc(N)c(C(=O)O)c2)cc1C(=O)O	-	+	-	-	-
CC1(C(=O)Nc2ccc(Cl)c(C(F)(F)F)c2)Cc2c(-c3ccccc3)ccnc2O1 (configuration not stated)	-	.	-	-	-
CCCCCCCCn1c(=O)c(C(=O)OCC)c(O)c2ccccc21	-	-	-	-	-
COc1ccc(-c2nc3ncccc3o2)cc1NC(=O)c1ccco1	-	+	-	-	-
CCOc1cc(CNC2CCCC2)ccc1OCc1ccccc1Cl	-	+	-	-	-
COC(=O)C1=CN(CC2CCCO2)C=C(C(=O)OC)C1c1cccc(O)c1 (configuration not stated)	-	+	-	-	-
O=C(CN(C1CCCCC1)S(=O)(=O)c1ccccc1)N1CCCC1	-	-	-	-	-
COc1cccc(C2CC(c3cccs3)=NN2C(=O)CSc2nc3c(cnn3-c3ccc(F)cc3)c(=O)[nH]2)c1OC (configuration not stated)	.	+	.	.	.
Cc1ccc(S(=O)(=O)c2ccc([N+](=O)[O-])cn2)cc1	-	-	-	-	11
CCc1ccc(N(C(=O)c2csnn2)C(C(=O)NC(C)(C)CC)c2cccnc2)cc1 (configuration not stated)	-	-	-	-	-
CC1CCN(CCNC(=O)c2ccc(NC(=O)C3CCCO3)cc2)CC1 (configuration not stated)	-	-	-	-	-
c1ccc(C[n+]2cccc3c4ccccc4ccc32)cc1	-	+	-	-	-
O=C(NNC(=O)c1ccc(O)c(Cl)c1)c1cccc(S(=O)(=O)N2CCOCC2)c1	-	+	-	-	-
COCCn1cc(C(=O)NCCN(C)C)c2c3ccccc3n(C)c2c1=O	-	+	-	-	-
CC(O)(c1ccccc1)c1nc(/C=C/c2ccccc2)cs1 (configuration not stated)	-	.	-	-	-
COc1ccc2c(c1)c1ncn(CCN3CCCC3)c(=O)c1n2C	-	+	-	-	-
CC(C)(C)c1ccc(S(=O)(=O)NCC2CCCO2)cc1 (configuration not stated)	-	-	-	-	-
CC1(C)CC2CC(C)(CN2C(=O)COC(=O)c2ccccc2C(F)(F)F)C1 (configuration not stated)	-	.	-	-	12
COc1cccc(C(=O)Nc2cccc(C(=O)N3CCOCC3)c2)c1	-	-	-	-	-
COc1ccc(Br)cc1C(=O)Nc1cc(C)cc(C)c1	-	+	-	-	-
CCOC(=O)CCC(NC(=O)CCCCCCCC(=O)NC(CCC(=O)OCC)C(=O)OCC)C(=O)OCC (configuration not stated)	-	-	-	-	-
CCOc1nc(-c2ccc(Cl)cc2)nc2ccccc12	-	-	-	-	-
SMILES	PLCb3 inh	Rce1 inhib	ADAM17 inh	ADAM10 inh	PLC-gamma1 inh
CCOC(=O)[C@]12CCCC=C1N(Cc1ccc(Cl)cc1Cl)C(=O)[C@H](CC(=O)N1CCC(c3ccccc3)CC1)C2	-	.	-	-	-
CC1CCN(Cc2c(C(=O)N/N=C/c3cccc(C(F)(F)F)c3)nnn2-c2nonc2N)CC1	-	+	-	-	-
O=C(O)c1cccc(Nc2nc(-c3ccc([N+](=O)[O-])cc3)nc3ccccc23)c1	-	-	-	-	-
CC(=O)Nc1sc(C)c(C)c1C(=O)OCC(=O)NCc1ccc(Cl)cc1	-	.	-	-	11.8
CCC(CC)NC(=O)c1ccc(NS(=O)(=O)c2ccc3[nH]c(=O)[nH]c3c2)cc1	-	-	-	-	-
CC(=O)OCCCCCCCCCCC[N+]1(C)CCCCC1	-	-	-	-	-
O=C(CN1CCN(C(=O)c2ccccc2)CC1)Nc1ccccc1	-	.	-	-	-
Cc1ccsc1/C=N/NC(=O)c1nnn(-c2nonc2N)c1C(C)C	-	+	-	-	-
COc1ccc(C2c3c(ncn(CCN4CCOCC4)c3=N)Oc3ccc4ccccc4c32)cc1 (configuration not stated)	-	+	-	-	-
Oc1c(C(Nc2cccc(C(F)(F)F)c2)c2ccncc2)ccc2cccnc12 (configuration not stated)	-	-	45.1	-	-
CCCC1=Nc2cc(C(=O)NCCCOCC)ccc2Sc2ccccc21	-	-	-	-	-
CC(C)(CN1CCNCC1)NS(=O)(=O)c1ccc(Cl)cc1	-	.	-	-	16
CCOC(=O)C1(CCOC)CCN(C(=O)c2sccc2C)CC1	-	+	-	-	-
COc1cc(Cn2cc([C@]34C[C@H]5C(=O)N(C)CC(=O)N5[C@H]3N(S(=O)(=O)c3ccccc3)c3ccccc34)c3ccccc32)cc(OC)c1	-	.	-	-	-
O=C(CSc1n[nH]c(-c2ccc(S(=O)(=O)N3CCCCC3)cc2)n1)Nc1nccs1	-	+	-	-	-
O=C(CCNS(=O)(=O)c1ccc2[nH]c(=O)oc2c1)NCc1ccccc1	-	+	-	-	-
COc1ccc(NS(=O)(=O)c2ccc(/C=C/C(=O)O)cc2)cc1S(=O)(=O)N1CCOCC1	-	-	-	-	-
CC(=O)N(C)c1cccc(-c2ccc3nnc(C)n3n2)c1	-	-	-	-	-
O=C(O)c1cc(-c2ccccc2)nn1CC1CC(c2cccc([N+](=O)[O-])c2)=NO1 (configuration not stated)	-	-	-	-	9.9
CC(=O)c1ccc(N2CCN(C(=O)C(=O)c3c(C)[nH]c4ccccc34)CC2)cc1	-	-	-	-	-
CCOC(=O)C1C2C=CC3(CN(Cc4ccccc4)C(=O)C13)O2 (configuration not stated)	-	-	-	-	-
CCOC(=O)C1(C)CCCCCN1C(=O)c1ccco1 (configuration not stated)	-	.	-	-	-
CCc1cc(=O)oc2c3c(cc(OCC(=O)NCCCC(=O)O)c12)OC(C)(C)CC3	-	+	-	-	-
CC(C)c1nc2cc(C(=O)N3CCN(c4cnccn4)CC3)ccc2o1	-	.	-	-	-
O=C(Nc1cccc(S(=O)(=O)C(F)F)c1)c1ccc(S(=O)(=O)N2CCCC2)cc1	-	-	-	-	-
Cc1ccc2nc(-c3ccccc3)nn2c1	-	.	-	-	-
Cc1cccnc1C(NC(=O)C1CCN(CCCc2ccccc2)CC1)c1ccc(F)cc1 (configuration not stated)	-	.	-	-	-
O=C(NCCOC(=O)c1ccccc1C(=O)OCCNC(=O)c1cccnc1)c1cccnc1	12.1	-	-	-	-
O=C(c1ccc(F)cc1)c1cccc(C(=O)c2ccc(F)cc2)n1	11	.	-	-	-
Cc1ccc(NC(=O)c2cc(S(=O)(=O)NCCC3=CCCCC3)ccc2F)cc1F	-	-	10	25	-
